L major viab: reduces viability of Leishmania major promastigotes; resazurin fluorescence viability; inhibition, % at 10 µM; 9% of 200,000 active; AID 1063; in the data active = inhibition above about 50%;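 note: promastigotes grown with compound for 44 hours at 28 °C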
CHOP inh: blocks CHOP induction under ER stress | CHO-K1 CHOP-promoter luciferase, tunicamycin-induced, 15-18 h | 3.8% of 220,000 active | inhibition, % at 10 µM;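 active = compounds that reduced the stress-induced luciferase reporter signal by more than about 70% of percent inhibition, limit read from the data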;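 note: 0% = tunicamycin plus vehicle and 100% = wells without tunicamycin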
WT yeast gro inh: growth inhibition of WT yeast, mitochondrial fusion screen. mitochondrial fusion phenotypic screen, WT strain. inhibition, % at 10 µM. 2.1% of 190,000 active. AID 1362; in the data active = inhibition above about 58%; tested in S. cerevisiae
Arbovirus anti: antivirals against arbovirus infection | inhibition, % at 10 µM | arbovirus infection cell-based antiviral screen | 0.37% of 200,000 active; in the data active = inhibition above about 30%
* hit, by the source's call; . = not tested or not shown. Only some compounds are listed: those with a hit (about 12% of all), similar ones and a draw of the others.

SMILES	L major viab	CHOP inh	WT yeast gro inh	Arbovirus anti
Cc1cccc(NC(=S)NC2CCCCC2)n1	23.3	25.9	68.0*	8.7
O=C(NC(Cc1c[nH]c2ccccc12)C(=O)O)c1cccs1 (centres undefined)	0.4	21.5	-3.7	5.1
C(=N\NC(=Nc1ccccc1)c1ccccn1)/c1ccccn1	48.0	16.5	1.6	-32.5
CCCOc1ccc(C2C(C(=O)/C=C/c3ccco3)=C(O)C(=O)N2CCN2CCOCC2)cc1OC (centres undefined)	-6.7	-6.2	5.5	-1.1
O=C(NCc1ccccc1)C1=C[C@@H](c2ccc(Br)cc2)C[C@@H](OCc2ccc(CO)cc2)O1	54.9*	14.2	25.9	-10.5
CN(C)CCCOc1ccc(Cl)cc1Br	61.7*	42.9	1.7	-6.0
COc1ccc(-c2noc(CSc3nc4ccccc4c(=O)n3-c3ccccc3)n2)cc1OC	23.6	1.2	17.0	3.5
C/C(=N\NC(=O)c1ccccc1O)c1ccc(Br)s1	19.7	1.4	65.9*	-6.8
Cc1cc(Br)ccc1OCCCCNC(C)(C)C	99.6*	-14.9	-1.5	-24.1
CCCCn1c(N)c(N(CCOC)C(=O)CCc2ccc(OC)cc2)c(=O)[nH]c1=O	-6.7	-12.3	-2.0	-1.1
CC1(C)CC(=O)c2c(nc(SCC(=O)Nc3nsc(-c4ccccc4)n3)c(C#N)c2-c2ccccc2)C1	69.1*	61.2	24.4	-24.8
CCCOc1ccc(S(=O)(=O)NCCCN2CCOCC2)c2ccccc12	27.8	71.2*	-3.3	-6.2
Fc1ccc(-c2cn(-c3ccccc3)c3[n+]2CCS3)cc1	.	-15.0	.	.
FC(F)(F)c1cccc(Cc2noc(CN3CCCCC3c3ccccn3)n2)c1 (centres undefined)	-6.5	73.6*	10.2	1.2
COC(=O)CN(n1cnnc1)S(=O)(=O)c1ccccc1Cl	0.1	3.1	-6.6	6.3
O=C(NNc1c2ccccc2nc2ccccc12)c1ccc(O)cc1	70.8*	14.0	3.4	-6.0
COc1ccc(NC(=O)CCN2CCN(S(=O)(=O)c3ccc(C(C)C)cc3)CC2)cc1	3.5	11.8	.	-24.9
Nc1ccc(N2CCCCC2)cc1N1CCCCC1	100.2*	43.1	71.7*	-14.9
Cc1cc(NS(=O)(=O)c2ccc(NC(=O)C(c3ccccc3)c3ccccc3)cc2)no1	-16.5	91.4*	-4.9	11.6
COc1ccc(CC(=O)NNC2=Nc3cccc4cccc2c34)cc1OC	.	-39.8	.	.
COc1ccc(N2C(=O)c3ccccc3NC2c2cccnc2)cc1 (centres undefined)	58.8*	-31.2	-2.0	1.1
O=C(Nc1cccc(Cl)c1)Nn1cnnc1	.	-7.5	.	.
COc1ccccc1N1CCN(CC(=O)NCC2CCCO2)CC1 (centres undefined)	1.8	16.9	9.5	4.7
CCOC(=O)N1CCN(c2cc(N3CCN(CC)CC3)c(F)cc2[N+](=O)[O-])CC1C (centres undefined)	100.2*	11.3	14.8	-5.8
CCc1ccc(CN(C)CC(=O)Nc2ccc3c(c2)CCC3)cc1	-3.5	91.6*	52.3	-1.2
SMILES	L major viab	CHOP inh	WT yeast gro inh	Arbovirus anti
CC(=O)C1=C(O)C(=O)N(c2nccs2)C1c1ccccc1 (centres undefined)	-3.4	25.5	16.3	9.3
Nc1cnn(Cc2ccccc2F)c1	100.2*	-13.7	31.4	-23.2
CCOC(=O)N1CCC(n2c(SCC(=O)NCc3ccccc3)nc3ccccc3c2=O)CC1	81.0*	14.9	2.3	-4.5
O=C(c1ccc(Br)o1)N(Cc1ccccc1)Cc1ccccc1	7.4	8.9	78.8*	1.0
COc1ccc(-c2nn(-c3ccccc3)cc2C(=O)N/N=C/c2ccc([N+](=O)[O-])o2)cc1	64.8*	90.0*	-11.2	-12.3
CCn1c(=N)n(CC(=O)c2cccc([N+](=O)[O-])c2)c2ccccc21	15.8	-38.1	-5.6	2.7
O=C1CC[C@@H](CN(Cc2ccccn2)Cc2nc(-c3ccc(C(F)(F)F)cc3)no2)N1	-9.1	8.1	8.2	-2.2
CCC(C)n1c(SCc2ccc([N+](=O)[O-])cc2)nc2ccsc2c1=O (centres undefined)	19.9	73.7*	4.6	28.5
O=C(N/N=C/c1ccncc1)c1cc([N+](=O)[O-])cc([N+](=O)[O-])c1	95.8*	-3.5	-11.3	2.5
Cc1cc(C)c(C#N)c(Nc2ccc3c(c2)OCCO3)n1	-3.0	21.9	6.8	-0.5
CC1CCN(CCCCOc2ccc(Br)cc2)CC1	98.9*	5.6	1.0	-17.9
COc1ccc(N2C(=O)CC(N(Cc3ccco3)C(=O)CCC(=O)O)C2=O)cc1 (centres undefined)	-3.8	7.9	-4.6	4.0
Cc1ccc(/C=C2/SC(=S)N(CCC(=O)N3CCN(C)CC3)C2=O)cc1	97.0*	62.9	-0.2	3.7
CC1(C)Cc2c(sc(/N=C/N3CCCC3)c2C#N)C(C)(C)N1	12.5	-17.3	-9.7	-15.6
CCOC(=O)/C(=N\Nc1ccccc1[N+](=O)[O-])c1csc(N)n1	51.6*	23.6	14.3	-1.6
CC(C)CCn1nnnc1CN1CCN(c2ccccc2)CC1	-1.5	10.2	-16.4	7.7
Cc1cc(Cl)c(OCCCCNC(C)(C)C)c(Br)c1	97.7*	13.8	-10.5	-15.3
COc1ccc(CN2CCN(CCCCOc3ccc(Cl)cc3)CC2)c(OC)c1OC	20.6	18.4	10.1	0.1
CCCn1c(C)cc(C(=O)COc2ccc(C)nc2[N+](=O)[O-])c1C	0.2	15.7	-2.7	-4.2
NNC(=O)c1cccc(O)c1	-7.7	-9.2	1.1	-6.2
COc1ccc(C(=O)/C=C/C(=O)N(Cc2ccccc2OC)C(C(=O)NC2CCCCC2)c2ccncc2)c(O)c1 (centres undefined)	99.1*	16.3	14.8	-9.4
CCCC(=O)NNc1c2ccccc2nc2ccccc12	29.1	21.1	52.1	-6.1
Cc1cc(C(=O)OCC(=O)N2CC(=O)Nc3ccccc32)no1	-3.7	21.9	20.5	-3.0
COc1ccc(COc2ccc(C3C(S(=O)(=O)c4ccccc4)CON3C)cc2OC)cc1 (centres undefined)	0.1	31.7	3.0	6.9
CCOC(=O)C1CCN(Cc2cnc(Oc3ccc(N)cc3)s2)CC1	84.4*	14.4	-2.0	-10.0
SMILES	L major viab	CHOP inh	WT yeast gro inh	Arbovirus anti
Cc1[nH]n(-c2ccc(Cl)cc2)c(=O)c1C(=O)c1ccccc1	-8.8	8.9	10.2	17.3
O=C1OC(/C(=C\Nc2cc(Cl)ccc2O)[N+](=O)[O-])c2ccccc21 (centres undefined)	15.8	9.3	-20.8	5.8
CSc1nc2ncc3c(n2n1)CC1c2ccccc2CCN1C3=O (centres undefined)	6.2	6.9	-7.3	5.7
CCO[C@H]1OC(C(=O)Nc2ccccc2)=C[C@@H](c2ccc(C(F)(F)F)cc2)[C@@H]1CCCO	38.4	10.2	74.7*	-14.7
O=C(O)c1ccccc1CSc1ccccn1	-8.2	-9.6	-6.6	32.5*
Cc1cccc2c1NC(=O)C21N2CCCC2C(C(=O)c2ccc3ccccc3c2)C12C(=O)Nc1ccccc12 (centres undefined)	.	25.0	.	.
Cc1sc(NC(=S)NC(=O)c2ccco2)c(C#N)c1C	-2.6	-14.4	12.2	-1.5
O=C(NCC1CCCO1)c1ccc2c(=O)n(CC3CCCO3)c(SCC(=O)N3CCCC3)nc2c1 (centres undefined)	2.6	-6.9	-6.0	6.8
O=C(NNc1ccc(C(F)(F)F)cc1[N+](=O)[O-])c1ccc(NS(=O)(=O)c2ccc(F)cc2)cc1	51.8*	22.8	8.1	2.1
CC1CN(C(=O)Nc2cccc(Cl)c2)C2(CCCCCC2)O1 (centres undefined)	13.7	42.9	19.3	-12.6
O=S(=O)(c1ccc(S(=O)(=O)N2CCOCC2)cc1)N1CCCC1	-6.0	-0.2	12.2	9.0

From PubChem
